Measured values from PubChem BioAssay AID2315 (National Center for Advancing Translational Sciences (NCATS), 2010).
About 27,000 (9.3%) of roughly 290,000 compounds were called active. The full list was thinned out, with actives kept by preference. Unmarked numbers belong to inactive results. Cut-off read from the data, not from the text of the source: active = inhibition mostly above about 28% (no sharp cut-off); inactive = mostly below about 43%.

Experiment: A qHTS for Small Molecule Inhibitors of Shiga Toxin; note: 0% is about no effect
Conditions: Vero cells, Shiga toxin protein synthesis inhibition reporter; at 38.7 µM, stronger effect = higher value

| SMILES | inhibition |
| --- | --- |
| CC1(C)CC(=O)C2=C(C1)Nc1cc(C(=O)c3ccccc3)ccc1NC2c1ccccn1 (stereo not given) | -5.56% |
| Cc1cc2nc(SCCN3CCOCC3)[nH]c2cc1C | 59.3% (active) |
| CN(C)c1ccc(NC(=O)CN2C3CCCC2CC(NC(=O)c2ccccc2)C3)cc1 (stereo not given) | 27.2% |
| CN(C)CCOC1c2ccccc2-c2ccccc21 | -5.07% |
| CCn1ccnc1CN(C)C(=O)c1cc(COc2ccc(Cl)cc2OC)on1 | 49.5% (active) |
| CNC(=S)N/N=C/c1cn(Cc2ccc(C)cc2)c2ccccc12 | 21.9% |
| O=C(CCc1ccccc1)NNC(=O)c1ccc(Br)cc1 | 34.5% |
| CC(=O)Nc1ccc(NC(=O)COc2ccc(-c3ccccc3)cc2)cc1 | 10.7% |
| Cc1ccc(C(=O)OCc2nc(N)nc(Nc3ccccc3C)n2)cc1 | -11.7% |
| CCOC(=O)c1sc(=NC(=O)/C=C/c2cccs2)n(C)c1C | 88% (active) |
| c1ccc(CCc2nc(-c3ccncc3)no2)cc1 | 60.1% (active) |
| Cc1ccc(S(=O)(=O)N(Cc2ccccc2)c2ccccn2)cc1[N+](=O)[O-] | 5.85% |
| CCNC(=O)CCc1nc(-c2ccc(C)cc2)no1 | 34.3% |
| COc1cccc(CNC(=O)Cn2c(=O)oc3cc(S(=O)(=O)N4CCCCC4)ccc32)c1 | -6.29% |
| Cc1ccc(-n2ncc(C(=O)NC3CC3)c2C2CCN(C(=O)OC(C)(C)C)CC2)c(C)c1 | 16.2% |
| Cc1cc(-n2nc(C)cc2C)n2ncc(-c3ccccc3)c2n1 | 63.4% (active) |
| Cc1cccc(NC(=S)Nc2ccc(Br)cc2)c1 | 36.6% |
| CCc1ccc(C(=O)COC(=O)c2ccco2)cc1 | 56.1% (active) |
| COc1cc(C(=O)NCc2ccncc2)cc(Br)c1OCc1ccccc1 | -9.85% |
| O=[N+]([O-])c1cc(C(F)(F)F)ccc1NN=C1CCCC1 | 9.47% |
| COc1cc(OC)c(C(=O)Nc2ccc(N(C)C)cc2)cc1OC | 77.9% (active) |
| CCc1ccc(OCC(=O)N(Cc2ccccc2)C2CCS(=O)(=O)C2)cc1 (stereo not given) | -3.9% |
| O=C(Nn1cnc2ccccc2c1=O)c1ccc(F)cc1Cl | 71.8% (active) |
| COc1ccc(-c2oc3ncnc(NCCCO)c3c2-c2ccc(OC)cc2)cc1 | -19.7% |
| O=C(NC1CCCC1)C1CC(=O)N(c2ccc(F)cc2)C1 (stereo not given) | -11.9% |

| SMILES | inhibition |
| --- | --- |
| Cc1nn(CC(=O)Nc2ccc3c(c2)OCO3)c(C)c1[N+](=O)[O-] | -8.73% |
| Cc1cccc(OCC(=O)Nc2ccc(C(=O)O)cc2NC(=O)COc2cccc(C)c2)c1 | -5.8% |
| COc1cccc(C(=O)Nc2nnc(S(=O)(=O)N3CCCCC3)s2)c1 | 6.87% |
| CC(C)c1ccccc1OCC(O)CN(CC(O)COc1cccc2ccccc12)C(C)C (stereo not given) | -14.8% |
| O=C(Nc1cccc(Cl)c1Cl)c1ccccc1NC(=O)C1CC=CCC1C(=O)O (stereo not given) | 35.7% (active) |
| COC(=O)c1ccc(CN2C(=O)NC(c3ccccc3)(c3ccccc3)C2=O)o1 | 21.7% |
| CCOC(=O)c1ccc(NC(=S)Nc2cc(C)cc(C)n2)cc1 | -12.4% |
| Cc1ccc(C(=O)/C=C/Nc2ccc(S(=O)(=O)Nc3onc(C)c3C)cc2)cc1 | 67.9% (active) |
| COc1ccc(C)cc1Nc1nc(-c2c(C)[nH]c3ccccc23)cs1 | -3.8% |
| Cc1ccc2nc(-c3ccc(NC(=O)c4cccnc4)cc3)oc2c1 | 142% (active) |
| O=C(O)c1cc(S(=O)(=O)NC2CCCc3ccccc32)ccc1O (stereo not given) | 16.7% |
| Cc1ccc(-c2noc(CC(c3ccccc3)c3ccccc3)n2)cc1 | -20.2% |
| CCC(C)c1ccccc1NC(=O)CN(C)CC(=O)Nc1ccccc1SC (stereo not given) | -5.67% |
| O=C(Cn1cnc2ccccc21)Nc1ccccc1-c1ccccc1 | -2.99% |
| COc1ccc(/C=C/C(=O)NC(=S)N2CCCC(C(N)=O)C2)cc1 (stereo not given) | 12.4% |
| Cc1cc(Cl)nc(NC(=O)Nc2cccc(Cl)c2)n1 | 61.3% |
| O=C(CN(c1cc(C(F)(F)F)ccc1Cl)S(=O)(=O)c1ccccc1)NCc1cccnc1 | -32% |
| CCOC(=O)c1cn(CC(=O)Nc2ccc(C(C)C)cc2)nn1 | -16.4% |
| CCC(O)CNc1nc(-n2nc(C)cc2C)nc2sc3c(c12)CC(C)(C)OC3 (stereo not given) | -11.2% |
| COc1ccc2oc(=O)c(C(=O)NCc3ccccn3)cc2c1 | 24.7% |
| CCOC(=O)N1CCN(C(=O)c2ccc3c(=O)n(CCc4ccc(OC)c(OC)c4)c(=O)[nH]c3c2)CC1 | -3.86% |
| COc1cc(NC(=O)CSc2ccc(-c3cccnc3)nn2)cc(OC)c1 | 15.3% |
| CN(C)CCCNC(=S)N1CCN(c2nc(-c3ccccc3)cs2)CC1 | 23.7% |
| CC(C)(C)OC(=O)NNc1c2ccccc2nc2ccccc12 | 77% |
| CCOC(=O)C1CCN(c2ccc(C(=O)O)cc2[N+](=O)[O-])CC1 | -7.98% |

| SMILES | inhibition |
| --- | --- |
| O=C(Nc1cccc(-n2cnnn2)c1)c1cccnc1 | -4.33% |
| CCCn1c(C2CCCN2c2nc(-c3ccc(OC)cc3)cs2)nc2ccccc21 (stereo not given) | 4.08% |
| O=C(Nc1ccc2c(c1)C(=O)OC2)Nc1cccc2ccccc12 | 12.8% |
| O=C(/C=C/c1ccc(Cl)cc1Cl)NCc1ccco1 | 94.1% (active) |
| Cc1noc(C)c1COc1ccc2ccc(=O)oc2c1 | -4.36% |
| Cc1ccccc1CSc1nnc(Cn2c(=O)sc3ccccc32)n1C | -3.34% |
| CC(O)C(NS(=O)(=O)c1ccc(Cl)cc1)C(=O)OCc1cc([N+](=O)[O-])cc2c1OCOC2 (stereo not given) | -12.1% |
| Cc1ccc(C(=O)N/C(=C/c2cccs2)C(=O)NCC2CCCO2)cc1 (stereo not given) | 16.9% |
| CCC1=NN2C(=N)/C(=C/c3cc(C)n(-c4ccccc4)c3C)C(=O)N=C2S1 | 6.12% |
| Cn1ccc(=Nc2ccc(NC(=O)c3ccc(N=c4ccn(C)c5ccc([N+](=O)[O-])cc45)cc3)cc2)cc1 | -0.904% |
| COc1ccccc1-c1c(C)nn2c(C)c(C(C)=O)cnc12 | 3.88% |
| COc1ccc(-n2cnc3cc(C(=O)NC4CCCC4)ccc32)cc1 | -10.6% |
| CC(=O)c1cnc(-c2ccccc2)s1 | 59% (active) |
| COc1ccc(C(=O)COC(=O)CNC(=O)c2cccs2)cc1Br | -12% |
| COc1ccc(S(=O)(=O)Nc2ccccc2C(=O)N2CCCC2)cc1C | 5.33% |
| Cc1nc2nc(C)c(NS(=O)(=O)c3ccc(C(C)(C)C)cc3)c(=O)n2[nH]1 | -4.52% |
| O=C(Nc1cccn(Cc2ccccc2Cl)c1=O)NC1CCCCC1 | 33% |
| Cc1ccc2c(c1)N(CC(=O)N1CCCC(C)C1)C(=O)CO2 (stereo not given) | 2.65% |
| O=C(CSc1nc(-c2ccco2)cc(C(F)(F)F)n1)NCc1cccs1 | -12.1% |
| CCOC(=O)/C(C#N)=C/c1cn(CCC(=O)O)nc1-c1ccc(Br)cc1 | 2.95% |
| Cc1ccc(-c2cc(N)on2)cc1 | 108% (active) |
| Cc1nc2ccccc2c2oc(C(=O)NCC3CCCO3)cc12 (stereo not given) | -16% |
| Cc1cccc(C(=O)Nc2ccccc2N2CCN(c3ccc(F)cc3)CC2)c1 | -3.83% |
| O=c1c2c(nc3n1CCCCC3)sc1c(O)cccc12 | 20.9% |
| Cc1cc(NC(=O)[C@H](C)NC(=O)c2ccco2)ccc1Br | 4.7% |

| SMILES | inhibition |
| --- | --- |
| Cc1ccc(-n2ncc3c2CCCC3NC(=O)c2cnccn2)cc1C (stereo not given) | 5.12% |
| CCOC(=O)C1CCCN(C(=O)c2cncc(Br)c2)C1 (stereo not given) | -10.3% |
| CCOc1ccc(/C=N/NC(=O)C(C)Sc2ccccn2)cc1OCC (stereo not given) | -9.85% |
| C=CCn1c(=NC(=O)c2ccc(S(=O)(=O)N3CCCC3)cc2)sc2cc(NC(C)=O)ccc21 | -8.21% |
| Cc1ccc(-n2nc3c(c2NC(=O)c2ccc4c(c2)OCO4)CSC3)c(C)c1 | 1.3% |
| O=C(c1ccc(OC2CCN(C/C=C/c3ccc(F)cc3)CC2)cc1)N1CCCCC1 | -5.42% |
| O=C(/C=C/c1ccc(Cl)cc1)Nc1ccc(S(=O)(=O)Nc2ncccn2)cc1 | 17% |
| CN(C)CCN(Cc1ccccc1)S(=O)(=O)c1csc(C(N)=O)c1 | -1.58% |
| COc1ccc(C2CC(c3cccs3)=NN2C(=O)COC(=O)c2cc3ccccc3cc2O)cc1OC (stereo not given) | -13.7% |
| S=C(Nc1ccc2c(c1)OCO2)N1CCCC1 | 87.4% (active) |
| Cc1ccc(-n2c(Cc3cccs3)nnc2SCC(=O)OC(C)C)cc1 | 8.05% |
| CC(C)=C(NC(=O)c1ccco1)C(=O)NCCc1nc2ccccc2[nH]1 | 7.12% |
| Cn1c(=O)c2c(nc(N3CCCCCC3)n2CC(=O)c2ccc(Br)cc2)n(C)c1=O | 2.71% |
| Cc1ccccc1NC(=O)NCc1ccco1 | 18.7% |
| COC(=O)c1cccc(N2C(=O)C3C4C=CC(CC4)C3C2=O)c1 (stereo not given) | 0.962% |
| COc1ccc(NC(=O)c2cccc(NC(=O)c3ccco3)c2)c(OC)c1 | 7.82% |
| CC(c1ccccn1)N(C)C(=O)c1ccc2nc(Cc3cccc(Cl)c3)oc2c1 (stereo not given) | 73.2% (active) |
| C/C(=C\C(=O)c1ccccc1)Nc1cccc(O)c1 | 141% (active) |
| CC1CN(C(=S)Nc2ccc(S(N)(=O)=O)cc2)CC(C)O1 (stereo not given) | -8.32% |
| COc1cccc2sc(NNC(=O)c3nc4ccccc4s3)nc12 | 19.2% |
| CCCOc1ccc(C(=O)NCCc2ccccc2)cc1 | 39.8% |
| O=C(Nc1ccccc1)c1cc2ccccc2[nH]1 | 116% (active) |
| O=C(c1ccccc1F)N1CCN(S(=O)(=O)c2ccc(Br)cc2)CC1 | -11.4% |
| COc1cc(C(=O)NC2CCN(Cc3ccccc3)CC2)cc(Cl)c1OC(C)C | 2.17% |
| N#Cc1ccc(Cn2cc(C(=O)c3ccco3)c3ccccc32)cc1 | 92.3% (active) |
